Assay [1] addresses Phospholipid hydroperoxide glutathione peroxidase GPX4 (Homo sapiens) (UniProt P36969). Put plainly: Primary qHTS Assay for Inhibitors of Recombinant Selenoprotein Glutathione Peroxidase 4 (GPX4) (AID 1845192). Also: nearly all actives have a fitted effect of over 65% in size. Also: potency is read from the fitted curve at half-maximal effect. In a few lines: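 NADPH consumption, followed by fluorescence at 340/450 nm between 0 and 15 min, reports GPX4 activity via coupled glutathione reductase (100 nM). Enzyme 200 nM was pre-exposed to compound 30 min; 0.5 mM cumene hydroperoxide and 1 mM GSH served as substrates.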
A general note: In qHTS, concentration-response curves come from the screen itself.

The nature of assay [2]: Quantitative High-Throughput drug screen in 47 multiple myeloma cell lines against the NCATS MIPE library collection: FR4_PLB cell viability assay (AID 1918924; also: nearly all actives have a fitted effect of over 35% in size; also: potency is read from the fitted curve at half-maximal effect). The method in brief:
(§1)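 Luminescent ATP measurement with CellTiter-Glo gives viability, scaled between DMSO-only wells (100%) and media-only wells (0%). Cells, 500 per well, faced library compounds for 48 hours at 37C.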

Assay [3] is described as follows: Quantitative High-Throughput drug screen in 47 multiple myeloma cell lines against the NCATS MIPE library collection: Delta47_JCRB cell viability assay (AID 1918925; also: nearly all actives have a fitted effect of over 45% in size; also: potency is read from the fitted curve at half-maximal effect). In a few lines: (§2)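 Myeloma cells (500 per well) were exposed to MIPE 4.0 compounds by pin transfer and incubated 48 hours at 37C, 5% CO2. Viability was read as ATP by CellTiter-Glo luminescence, normalised to DMSO (100%) and media-only (0%) wells.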

Assay [4] can be described thus: Quantitative High-Throughput drug screen in 47 multiple myeloma cell lines against the NCATS MIPE library collection: AMO1_DSMZ cell viability assay (AID 1918927; also: nearly all actives have a fitted effect of over 30% in size; also: potency is read from the fitted curve at half-maximal effect). The method in brief:
as §2

Assay [5] is described as follows: Quantitative High-Throughput drug screen in 47 multiple myeloma cell lines against the NCATS MIPE library collection: ARP1_JJKsccF8 cell viability assay (AID 1918928; also: nearly all actives have a fitted effect of over 40% in size; also: potency is read from the fitted curve at half-maximal effect). The method in brief: (§3)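 Myeloma cells at 500 per well in 1536-well format treated with MIPE 4.0 library by pin transfer for 48 h at 37C, 5% CO2. Viability from ATP luminescence (CellTiter-Glo), normalized to DMSO (100%) and media-only (0%) wells.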

Assay [6] in a line: Quantitative High-Throughput drug screen in 47 multiple myeloma cell lines against the NCATS MIPE library collection: ARD_JJKsccE7 cell viability assay (AID 1918929; also: potency is read from the fitted curve at half-maximal effect). In a few lines:
as §2

The nature of assay [7]: Quantitative High-Throughput drug screen in 47 multiple myeloma cell lines against the NCATS MIPE library collection: KMM1_JCRB cell viability assay (AID 1918960). Also: nearly all actives have a fitted effect of over 30% in size. Also: potency is read from the fitted curve at half-maximal effect. In a few lines: as §3
Assay [8] is described as follows: Quantitative High-Throughput drug screen in 47 multiple myeloma cell lines against the NCATS MIPE library collection: KHM11_PLB cell viability assay (AID 1918962). Also: nearly all actives have a fitted effect of over 35% in size. Also: potency is read from the fitted curve at half-maximal effect. The method in brief:
as §1

Assay [9] is described as follows: Quantitative High-Throughput drug screen in 47 multiple myeloma cell lines against the NCATS MIPE library collection: JIM3_ECACC cell viability assay (AID 1918963; also: nearly all actives have a fitted effect of over 35% in size; also: potency is read from the fitted curve at half-maximal effect). In a few lines:
as §1

Assay [10] can be described thus: Quantitative High-Throughput drug screen in 47 multiple myeloma cell lines against the NCATS MIPE library collection: JIM1_ECACC cell viability assay (AID 1918964; also: potency is read from the fitted curve at half-maximal effect). The method in brief: as §2
A short description of assay [11]: Quantitative High-Throughput drug screen in 47 multiple myeloma cell lines against the NCATS MIPE library collection: INA6_PLB cell viability assay (AID 1918965; also: nearly all actives have a fitted effect of over 55% in size; also: potency is read from the fitted curve at half-maximal effect). In a few lines:
(§4)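 Steps: seed 500 cells per well; pin-transfer MIPE 4.0 library; incubate 48 h at 37C, 5% CO2, humidified; add CellTiter-Glo, 5 min room temperature; read luminescence.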

The nature of assay [12]: Quantitative High-Throughput drug screen in 47 multiple myeloma cell lines against the NCATS MIPE library collection: JJN3_DSMZ cell viability assay (AID 1918966; also: potency is read from the fitted curve at half-maximal effect; nearly all actives have a fitted effect of over 50% in size). In a few lines:
as §2

A short description of assay [13]: Quantitative High-Throughput drug screen in 47 multiple myeloma cell lines against the NCATS MIPE library collection: EJM_DSMZ cell viability assay (AID 1918926; also: nearly all actives have a fitted effect of over 30% in size; also: potency is read from the fitted curve at half-maximal effect). The method in brief:
as §2

Assay [14] is described as follows: Quantitative High-Throughput drug screen in 47 multiple myeloma cell lines against the NCATS MIPE library collection: Karpas620_DSMZ cell viability assay (AID 1918959). Also: nearly all actives have a fitted effect of over 30% in size. Also: potency is read from the fitted curve at half-maximal effect. The method in brief: as §1
Assay [15] is described as follows: Quantitative High-Throughput drug screen in 47 multiple myeloma cell lines against the NCATS MIPE library collection: H1112_PLB cell viability assay (AID 1918967; also: nearly all actives have a fitted effect of over 30% in size; also: potency is read from the fitted curve at half-maximal effect). In a few lines: as §2
Assay [16] has as its target Luciferin 4-monooxygenase (Photinus pyralis) (UniProt P08659). The experiment in a line: Primary firefly luciferase (FLuc) qHTS assay for identification of artifact compounds. (AID 1845220). Also: nearly all actives have a fitted effect of over 60% in size. The method in brief: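 Cell-free, 1536-well qHTS. Buffer pH 7.6 with 0.01% Tween-20 and 0.05% BSA; 10 uM D-luciferin, 10 uM ATP; 10 nM P. pyralis luciferase; luminescence after 5 min.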

The test system of assay [17] is Nanoluciferase (engineered Oplophorus gracilirostris luciferase). The experiment in a line: Primary Nanoluciferase (NLuc) qHTS assay for identification of artifact compounds. (AID 1845222). The method in brief:
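Compounds are pinned into diluted (1:55) conditioned medium of NLuc-expressing S16 cells and held 15 min at room temperature protected from light. Nano-Glo substrate follows, and luminescence is read 5 min later.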

The nature of assay [18]: Quantitative High-Throughput drug screen in 47 multiple myeloma cell lines against the NCATS MIPE library collection: Karpas417_ECACC cell viability assay (AID 1918961). As to conditions: Karpas417 myeloma viability, CellTiter-Glo ATP luminescence, 48 h; viability (% of DMSO): at 45.8 µM (top of the series). In a few lines:
as §4

A short description of assay [19]: Primary redox qHTS assay for identification of artifact compounds. (AID 1845223). In a few lines: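 Amplex Red (25 uM) and HRP (250 mU/mL) in HBSS, with compounds for 15 min, then 250 uM DTT for 30 min, room temperature, dark. Fluorescence 525/598 nm read; normalized to DMSO and 10 uM DA3003; Hill fit.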

Potency and outcome data for 13 compounds are collected here from PubChem BioAssay (NCATS).

A number with no mark means an inactive call. Results filed as inconclusive are left out. Active and inactive are the calls of the source. Calls follow the shape of the dose curve; as a rule, active = well fitted curve in the direction sought with a large enough effect; inconclusive = small, poorly fitted or top-dose-only effect, or another doubt; inactive = no such curve, though single readings can be large; an effect the other way counts as inactive or inconclusive.

Sequence of Phospholipid hydroperoxide glutathione peroxidase GPX4 (Homo sapiens) (P36969 whole entry, looked up): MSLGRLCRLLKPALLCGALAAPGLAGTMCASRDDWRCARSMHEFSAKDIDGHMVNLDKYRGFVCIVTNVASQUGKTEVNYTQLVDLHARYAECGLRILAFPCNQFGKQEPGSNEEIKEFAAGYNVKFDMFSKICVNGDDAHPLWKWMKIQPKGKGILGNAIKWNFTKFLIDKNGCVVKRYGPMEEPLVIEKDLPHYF

As to `Cc1ccc(S(=O)(=O)Nc2nc3ccccc3nc2Nc2ccc3nsnc3c2)cc1`, the Potency entry in assay [1] is “inactive”. The Potency was 6.45 µM (active) in assay [2]; 0.575 µM (active) in [3]; 0.512 µM (active) in [4]; 7.24 µM (active) in assay [5]; 0.724 µM (active) in assay [6]; 0.911 µM (active) in assay [7]. The Potency in assay [8] was 0.575 µM (active); in assay [9] it was 1.82 µM (active); in assay [10], 0.182 µM (active); in assay [11] it was 1.29 µM (active); in assay [12] it was 1.44 µM (active).

`O=C1CN2Cc3c(ccc(Cl)c3Cl)N=C2N1`: the Potency entry in assay [1], in assay [2], in assay [13], in assay [4], in assay [6] and in [14] was “inactive” throughout. The Potency result in [7] and in assay [10] was “inactive” throughout. Further, the Potency in assay [3] and in assay [15] was 29.6 µM (active) each time.

For the compound `N[C@@H](CC(=O)N1CCn2c(nnc2C(F)(F)F)C1)Cc1cc(F)c(F)cc1F`, the Potency result in assay [1], in assay [2], in assay [3], in assay [13], in assay [4] and in [5] was “inactive” in each case. The Potency result in assay [6], in [14], in assay [7], in assay [8], in assay [9] and in [10] was “inactive” each time. Besides, the Potency result in assay [15] is “inactive”.

In the case of `CCCCCCCCCCCCCCCC(=O)O[C@H]1[C@@H](O)[C@@H](O)[C@@H]([C@H](NC(=O)[C@@H]2C[C@@H](CCC)CN2C)[C@H](C)Cl)O[C@@H]1SC`, the Potency entry in assay [1], in [2], in assay [3], in assay [13], in assay [4] and in assay [5] was “inactive” throughout. For the same compound, the Potency entry in [9] and in assay [10] was “inactive” each time. Further, the Potency in [7] was 8.33 µM (active); in assay [15] it was 18.7 µM (active).

Regarding `N#CC(c1ccnc(NCCc2cccnc2)n1)c1nc2ccccc2s1` (stereo not given), the Potency result in assay [1] is “inactive”. The Potency in assay [2] is 20.9 µM (active); in assay [3], 11.8 µM (active); in assay [13], 18.7 µM (active); in assay [4], 6.62 µM (active); in assay [5], 18.7 µM (active); in assay [6], 6.62 µM (active). Moreover, the Potency is 9.35 µM (active) in [14]; 4.69 µM (active) in assay [7]; 11.8 µM (active) in [8]; 16.6 µM (active) in assay [9]; 5.9 µM (active) in assay [10]; 10.5 µM (active) in assay [12]. In addition, in assay [15], the Potency was 18.7 µM (active).

Regarding `O=C(c1ccc(C(=O)N2CCC(N3CCCC3)CC2)c(Nc2ccccc2)c1)N1CCC(N2CCCC2)CC1`, the Potency result in assay [1], in assay [16], in assay [17], in assay [3], in assay [6] and in assay [14] was “inactive” in each case. In addition, the Potency entry in assay [7], in assay [8], in assay [9] and in assay [15] was “inactive” each time. In addition, the values for the Potency in [13] and in assay [5] were 14.8 µM (active) and 5.26 µM (active), respectively.

Consider `CCC(c1ccc(O)cc1)C(CC)c1ccc(O)cc1` (stereo not given), for which the Potency entry in assay [1], in assay [6], in assay [14], in assay [7], in assay [9] and in assay [11] was “inactive” each time. In addition, the Potency in assay [2] is 5.26 µM (active); in assay [3], 0.0026 µM (active); in assay [13] it was 0.935 µM (active); in [5], 7.43 µM (active); in assay [15], 8.33 µM (active).

`CCN(CC)CCCCNc1nc2cc(Cl)c(Cl)cc2nc1-c1ccc(-c2cccs2)s1`: the Potency in [1] is 20.2 µM (active); in assay [2] it was 10.5 µM (active); in assay [3] it was 7.43 µM (active); in [13] it was 11.8 µM (active); in [4], 6.62 µM (active); in assay [5], 7.43 µM (active). In addition, the Potency in [6] is 8.33 µM (active); in assay [14], 9.35 µM (active); in assay [7], 9.35 µM (active); in assay [8] it was 10.5 µM (active); in assay [9], 8.33 µM (active); in [11], 4.69 µM (active). Besides, the Potency in assay [12] was 23.5 µM (active); in [15] it was 7.43 µM (active).

In the case of `CCCCOCCOc1nc(-c2ccc(C(=O)O)c(F)c2)sc1C`, the Potency entry in assay [1], in [2], in assay [3], in assay [13], in assay [4] and in [14] was “inactive” throughout. The Potency entry in [7], in assay [18] and in [15] was “inactive” in each case. For the same compound, in [9], the Potency is 0.372 µM (active).

Turning to `Cc1cccc(-c2[nH]c(C(C)(C)C)nc2-c2ccc3c(c2)OCO3)n1`, the Potency entry in [1] and in assay [4] was “inactive” throughout. The Potency in [2] is 29.6 µM (active); in assay [3], 1.32 µM (active); in assay [13] it was 11.8 µM (active); in assay [5], 16.6 µM (active); in [6], 5.26 µM (active); in assay [7] it was 3.72 µM (active). Also, the Potency was 1.18 µM (active) in assay [8], 6.62 µM (active) in assay [10], 14.8 µM (active) in assay [12] and 1.32 µM (active) in [15].

For the compound `O=C(Nc1cccc(Cl)c1)Nc1ncc(CCNc2ncnc3ccsc23)s1`, the Potency entry in assay [1] was “inactive”. Moreover, the Potency was 6.62 µM (active) in assay [2]; 7.43 µM (active) in assay [3]; 1.05 µM (active) in assay [4]; 4.69 µM (active) in [6]; 3.32 µM (active) in [14]; 5.9 µM (active) in [7]. For the same compound, the Potency in assay [8] was 4.18 µM (active); in [9], 13.2 µM (active); in assay [11], 7.43 µM (active); in assay [12], 5.26 µM (active); in assay [15] it was 0.0833 µM (active).

`CCN1CCN(c2ccc(Nc3cc(N(C)C(=O)Nc4c(Cl)c(OC)cc(OC)c4Cl)ncn3)cc2)CC1`: the Potency result in assay [1], in assay [16], in assay [17], in assay [5], in assay [7] and in assay [9] was “inactive” each time. Moreover, the Potency result in [15] was “inactive”. Also, in assay [19], the compound was classed as inactive. Also, the Potency in assay [2] is 18.7 µM (active); in assay [3], 0.0093 µM (active).

As for `O=C1NC(=O)C(c2cnc3ccccn23)=C1c1cn2c3c(cccc13)CN(C(=O)N1CCOCC1)CC2`, the Potency result in assay [1] and in assay [16] was “inactive” in each case. For the same compound, the Potency is 1.05 µM (active) in assay [3]; 0.187 µM (active) in assay [13]; 0.0066 µM (active) in assay [5]; 0.0042 µM (active) in assay [6]; 13.2 µM (active) in [7]; 0.001 µM (active) in [8]. The Potency in assay [11] is 0.001 µM (active); in assay [15] it was 1.48 µM (active).
